Screens as filed in PubChem BioAssay.
WNV protease inh: inhibitors of WNV NS2B-NS3 protease, primary screen, biochemical, fluorogenic substrate. AID 577, 2007. fluorogenic substrate Ex360/Em465; active compounds read low. z-score (test concentration not listed). 65,000 compounds, 0.18% hits; in the data active = z-score below about -3
Target sequence (P06935 1371-1501 limits assumed): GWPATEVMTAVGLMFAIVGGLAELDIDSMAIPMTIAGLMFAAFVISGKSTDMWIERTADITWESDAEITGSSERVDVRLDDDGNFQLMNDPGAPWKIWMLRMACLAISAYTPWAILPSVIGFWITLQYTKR
Target sequence (P06935 1502-1679 limits assumed): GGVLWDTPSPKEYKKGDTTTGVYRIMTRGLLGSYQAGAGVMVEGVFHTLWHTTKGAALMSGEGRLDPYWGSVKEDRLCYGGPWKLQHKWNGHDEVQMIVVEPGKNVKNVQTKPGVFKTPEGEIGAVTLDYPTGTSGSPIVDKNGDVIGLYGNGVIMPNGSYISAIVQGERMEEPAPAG
BAP1 block: inhibitors of BAP1 deubiquitinase, primary screen, biochemical, Ub-AMC fluorescence, kinetic | calls only at 20 µM | 72,000 compounds, 0.48% hits | recombinant BAP1, Ub-AMC hydrolysis fluorescence kinetic; active compounds read low | Ubiquitin carboxyl-terminal hydrolase BAP1 (Homo sapiens), Q92560;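 active = activity remaining at or below 50% of control, provided the compound also passes the data quality filters; inactive = the rest, including low values that fail the filters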;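 also: 100% = DMSO wells rate and 0% = substrate alone blank rate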
Cdc25B block: inhibitors of Cdc25B phosphatase catalytic domain, primary screen, biochemical, OMFP fluorescence | recombinant Cdc25B, OMFP fluorescence Ex485/Em525 | inhibition, %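 (compounds tested at 10 µM final in the well)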 | 65,000 compounds, 0.1% hits; in the data active = inhibition above about 50%
MMP13 inh: human MMP13 inhibitors, primary screen, biochemical, FRET peptide cleavage | 65,000 compounds, 0.07% hits | Collagenase 3 (Homo sapiens), P45452 | AID 570, 2006 | MMP-13 fTHP FRET cleavage, Mca fluorescence | inhibition, % at 4 µM;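 active = inhibition above the mean of compound-free control plate wells plus 3 SD, cut at about 14% in these data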;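 also: 0% = DMSO wells and 100% = wells with reference MMP-13 inhibitor after basal subtraction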
MKP-1 inh: MKP-1 phosphatase inhibitors, primary screen, biochemical, in vitro | Dual specificity protein phosphatase 1 (Homo sapiens), P28562 | recombinant MKP-1, OMFP hydrolysis fluorescence | inhibition, %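 (compounds tested at a single concentration somewhere between 10 and 100 µM)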 | 65,000 compounds, 0.15% hits | AID 374, 2006;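 active = inhibition above about 50%, limit read from the data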;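 also: 0% = DMSO max control wells and 100% = wells with enzyme stopped by NaOH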
The depositor's hits bear a star; i = inactive; ? = inconclusive; / = not tested or not shown; + = active, no number. An excerpt weighted towards active compounds, which were near 0.93% of everything screened.

SMILES | WNV protease inh | BAP1 block | Cdc25B block | MMP13 inh | MKP-1 inh
COCCn1nnnc1C(c1cc2cc(C)ccc2[nH]c1=O)N1CCCCCC1 (configuration not stated) | 0.32 | i | 4 | 0 | 12
CCc1ccc(C2NC(=O)NC(C)=C2C(=O)OC2CCCCC2)cc1 (configuration not stated) | / | i | / | / | /
[O-]/[N+](=C\c1ccncc1)c1ccc(Br)cc1 | -0.44 | / | -21 | / | 57*
Cc1oc2c(CN(C)C)c(O)ccc2c(=O)c1-c1ccc2ccccc2n1 | -3.1* | i | 2 | 0 | -3
CCn1c(=O)cc(SCC(=O)N2CCN(Cc3ccc4c(c3)OCO4)CC2)c2ccccc21 | 1.4 | i | -14 | -1 | 56*
CCOC(=O)Cn1nnnc1C(CC)N(Cc1cccs1)Cc1cc2cc(C)ccc2[nH]c1=O (configuration not stated) | 1.7 | / | -4 | -1 | 31
O=C(c1ccccc1Cl)N1CCCc2ccccc21 | / | i | / | / | /
Cc1ccc(NC(=O)c2cccc(N)c2)cc1 | / | i | / | / | /
COc1ccc(C2CC(c3cccc(C)c3)n3ncnc3N2)cc1 (configuration not stated) | -4.1* | i | -16 | 2 | -11
CC(C)c1nc(SCC(=O)Nc2ccc3c(c2)OCCO3)c2c(=O)n(C)c(=O)n(C)c2n1 | -1.3 | i | 2 | -6 | -2
CN(C)c1cc(NC(=O)CN2CCOCC2)c2ccccc2n1 | -0.62 | + | -7 | -13 | -4
Cc1cc2c(N)cccc2nn1 | 1 | i | 52* | 3 | 8
CC1CCCCC1NC(=O)CCn1c(=O)oc2ccccc21 (configuration not stated) | 0.27 | i | -1 | -2 | 77*
Cc1ccc2c(C)nc(SCc3ccc(Cl)cc3)nc2c1 | / | i | / | / | /
O=C(O)CCCN1C(=O)c2ccc(C(=O)O)cc2C1=O | / | i | / | / | /
COC(=O)c1[nH]c2cc(OC)ccc2c1NC(=O)c1ccc2c(c1)OCO2 | -5.6* | / | -2 | 6 | -4
CC12C=CC(O1)C1C(=O)N(c3ccc(Br)cc3[N+](=O)[O-])C(=O)C12 (configuration not stated) | / | i | / | / | /
C=CCOC(=O)C1=C(C)Nc2nc3ccccc3n2C1c1ccncc1 (configuration not stated) | -3.1* | i | -3 | 0 | 31
COc1cc(C2c3c(oc4c(C)cc(C)cc4c3=O)C(=O)N2Cc2cccnc2)ccc1O (configuration not stated) | 0.56 | i | -4 | 32* | 5
CCC(=O)N1CCc2cc(Br)cc(S(=O)(=O)NCCN3CCOCC3)c21 | -0.97 | / | -13 | 3 | 0
COC(=O)Cc1cc(=O)n(-c2nc3ccccc3[nH]2)[nH]1 | 3 | i | 4 | 57* | -10
COc1ccc2cc(CN(Cc3ccco3)Cc3nnnn3C3CCCCC3)c(=O)[nH]c2c1 | -0.29 | i | -7 | -6 | ?
COc1ccc(C2=Nn3c(nnc3-c3ccc(OC)cc3)SC2)cc1 | -9.6* | i | 3 | -8 | 9
CCCCOc1ccc(S(=O)(=O)NC(C)c2ccccc2)cc1 (configuration not stated) | / | i | / | / | /
CS(=O)(=O)N1CCc2cc(C(=O)OCC(=O)c3ccccc3)ccc21 | 0.31 | i | -5 | 15* | -6
SMILES | WNV protease inh | BAP1 block | Cdc25B block | MMP13 inh | MKP-1 inh
COc1ccc(C(=O)CSc2nnc(CNC(=O)c3ccc(OC)c(OC)c3)n2C)cc1 | -0.32 | i | -10 | 1 | 74*
C=CCOc1ccc2c(C)c(Cc3ccccc3)c(=O)oc2c1C | / | i | / | / | /
CCSCCOC(=O)C1=C(C)NC2=C(C(=O)CCC2)C1c1coc2ccccc2c1=O (configuration not stated) | 0.15 | i | -4 | 1 | 50*
O=C(CSc1nc2ccccc2c(=O)[nH]1)Nc1ccc(S(=O)(=O)N2CCCC2)cc1 | 1.2 | i | 0 | 3 | 53*
O=C(Cc1ccccc1)N1CCN(C(=O)c2cccs2)CC1 | -0.27 | i | -8 | 1 | -23
CCC(=O)N1CCc2cc(Br)cc(S(=O)(=O)CC(=O)OC)c21 | -4.8* | i | -12 | 3 | 0
COc1ccc2nc(N3CCC(O)CC3)c(C#N)cc2c1 | -0.4 | i | 1 | -9 | -13
COC(=O)c1ccc(CSc2nnc(SCc3ccc(C(=O)OC)o3)s2)o1 | -3.5* | i | 3 | -1 | 15
CCCCSc1nnc2c(n1)OC(c1ccc(OCC)cc1)Nc1ccccc1-2 (configuration not stated) | / | i | / | / | /
Cc1nn(-c2ccccc2)c(OC(=O)c2cccs2)c1S(=O)(=O)c1ccccc1 | -1.2 | i | 5 | 4 | -9
